Data from PubChem BioAssay (NCI).
This is part of a sample that, as a whole, favours compounds with a hit. Of some 83,000 tested, about 20% had one in any assay.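 Percent growth is the endpoint: 0 to 100 indicates growth inhibition (40 means 60% inhibition), 0 means no net growth, and negative values indicate cell death.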 Values without a mark were called inactive. Calls of active or inactive are those of the source. The calls were made as follows: active = growth percent below 10; inactive = the rest.

Tests used:
Test in all cases: NCI-60 one-dose screen, 48 h (100 = growth as untreated, 0 = no growth, -100 = all killed)
Details in all cases: 10 µM
T-47D breast = system: T-47D breast
BT-549 breast = system: BT-549 breast
MDA-MB-435 melanoma = system: MDA-MB-435 melanoma
SW-620 colon = system: SW-620 colon
MCF7 breast = system: MCF7 breast
HCT-116 colon = system: HCT-116 colon
HCC-2998 colon = system: HCC-2998 colon
KM12 colon = system: KM12 colon

Compound	growth (T-47D breast)	growth (BT-549 breast)	growth (MDA-MB-435 melanoma)	growth (SW-620 colon)	growth (MCF7 breast)	growth (HCT-116 colon)	growth (HCC-2998 colon)	growth (KM12 colon)
CCCN(CCC)C(=O)[C@H](CC)[C@@H]1CC[C@@H](C)[C@@H]([C@H](C)[C@@H](O)[C@@H](C)C(=O)[C@H](CC)C2O[C@]3(C=C[C@@H](O)[C@]4(CC[C@@](C)([C@H]5CC[C@](O)(CC)[C@H](C)O5)O4)O3)[C@H](C)C[C@@H]2C)O1 (stereo partly drawn)	11.1%	6.17% (active)	3.17% (active)	9.23% (active)	-15.3% (active)	6.43% (active)	4.75% (active)	19.9%
CCn1c(SCc2ccc(C)cc2)nnc1-c1nn(-c2ccc(Cl)cc2Cl)c(-c2ccc(Cl)cc2)c1C	-8.15% (active)	-7.34% (active)	19.7%	20.4%	4.46% (active)	1.74% (active)	23.4%	15.8%
C[N+]1(CCCCC[N+]2(C)CCCC2)CCCC1	101%	77.8%	98.6%	98.3%	95.2%	107%	119%	102%
Nc1ccc(-c2cccs2)cc1NC(=O)c1ccc(CCCC(=O)Nc2ccc(C3CC3N)cc2)cc1 (stereo not drawn)	65.1%	96.5%	20.6%	23.7%	18.8%	3.29% (active)	99.7%	69.3%
CC1CCCC(C(=O)O)C1C(=O)O (stereo not drawn)	90.9%	95.9%	102%	98.9%	103%	99.5%	92.9%	106%
COc1ccc2c(c1)C(=O)/C(=C/c1ccc([N+](=O)[O-])o1)O2	-46.9% (active)	-49.9% (active)	-72.5% (active)	-60.4% (active)	-18.7% (active)	-44.9% (active)	-78.5% (active)	-80.3% (active)
CC(C)C[C@H](NC(=O)Cn1cccc(CNC(=O)c2ccccc2)c1=O)B(O)O	-18.5% (active)	24.1%	-54.5% (active)	6.53% (active)	30.2%	2.43% (active)	-34.8% (active)	-12.5% (active)
CC(=O)Oc1cc(OC(C)=O)c2ccccc2c1OC(C)=O	61.4%	92.4%	-57.4% (active)	91.9%	56.8%	80.1%	110%	90.6%
C=CCN(CC=C)C(=O)[C@H](CC)[C@@H]1CC[C@@H](C)[C@@H]([C@H](C)[C@@H](O)[C@@H](C)C(=O)[C@H](CC)C2O[C@]3(C=CC(=O)[C@]4(CC[C@@](C)([C@H]5CC[C@](O)(CC)[C@H](C)O5)O4)O3)[C@H](C)C[C@@H]2C)O1 (stereo partly drawn)	18.2%	54.8%	40.7%	24.8%	8.84% (active)	13.9%	26.5%	48.8%
Clc1ccc2c(c1)C(N1CCNCC1)=Nc1ccccc1O2	35.2%	72.9%	28.9%	67%	28.9%	36.2%	-25.4% (active)	51.9%
C=C1CCC2(C#N)[C@H]3[C@H](CC[C@@H]2C)[C@@H](C)C[C@@H](CC(C)(C)NC(=O)CN2CCC2=O)[C@H]13 (stereo partly drawn)	12.5%	55.3%	57.9%	74.6%	35.2%	39%	41.1%	42.7%
COc1ccc(/C=C2\CCCC3=C2N=C2SC(C)=CN2C3c2ccc(OC)cc2)cc1 (stereo not drawn)	108%	105%	90%	99.6%	88.8%	93.4%	111%	108%
NC(=O)c1cccc(-n2ccc3cc(NC(=O)Nc4ccc(Cl)c(C(F)(F)F)c4)ccc32)n1	68.5%	69.8%	74.9%	111%	43.8%	67%	96.3%	64.4%
Cc1c(Cl)cccc1NC(=O)CCCl	92.3%	99.7%	105%	106%	102%	89.4%	99.1%	100%
OC(CNc1ccnc2cc(Cl)ccc12)CNC1CCCCC1 (stereo not drawn)	65.6%	70%	52.5%	92.9%	75.7%	68.9%	64.3%	83.5%
CCC(c1ccc(OC)cc1)C(CC)c1ccc(O)c(CN2CCN(C)CC2)c1 (stereo not drawn)	39.1%	76.9%	33.5%	16.6%	50.9%	29.1%	-1.52% (active)	53.9%

Compound	growth (T-47D breast)	growth (BT-549 breast)	growth (MDA-MB-435 melanoma)	growth (SW-620 colon)	growth (MCF7 breast)	growth (HCT-116 colon)	growth (HCC-2998 colon)	growth (KM12 colon)
O=C1/C=C/[C@@H](O)[C@@H]2C[C@@H](O)C[C@H]2/C=C/CCC[C@H](CCc2ccc(C(F)(F)F)cc2)O1	-32.2% (active)	4.5% (active)	7.3% (active)	-1.3% (active)	-17.5% (active)	-45.8% (active)	-11.5% (active)	-6.74% (active)
O=C(/C=C/C=C/c1c(C2CC2)nc2ccccc2c1-c1ccc(F)cc1)c1cccs1	4.82% (active)	3.45% (active)	2.03% (active)	6.11% (active)	12.4%	-32.6% (active)	-12.9% (active)	9.97% (active)
CC(C)(C)c1ccc(S(=O)(=O)Oc2ccc(NC(=O)C3CCCCC3)cc2)cc1	0.897% (active)	51.8%	59.6%	51.9%	19.8%	30.8%	51.8%	31.7%
COc1ccc2nc(Cl)c(Cn3nnc(Cc4ccccc4)n3)cc2c1	2.44% (active)	20.3%	29.3%	66.4%	27.9%	29.2%	59%	36.5%
CCc1c2c(nc3ccc(OC(=O)N4CCC(N5CCCCC5)CC4)cc13)-c1cc3c(c(=O)n1C2)COC(=O)[C@]3(O)CC	25.1%	22.1%	34.2%	41.4%	3.64% (active)	22%	28.2%	53.1%
CC(C)[N+]1(C)C2CC[C@@H]1CC(OC(=O)C(CO)c1ccccc1)C2 (stereo partly drawn)	96.6%	106%	104%	101%	111%	107%	103%	115%
COc1cc2c3c(n([C@@H]4CCOC4)c(=O)c2cc1OC)-c1cc2c(cc1C3=O)OCO2	21.7%	46.2%	62.7%	50.2%	13.5%	27.1%	70.9%	62.4%
COc1ccc(NC(=O)C2CC3C=CC2C3)c([N+](=O)[O-])c1 (stereo not drawn)	98.1%	139%	102%	110%	101%	120%	103%	105%
CCOC(=O)c1cc(C(=O)c2ccc(OC)c(OC)c2)n2c1ccc1ccc3cccnc3c12	47.5%	33%	-25.6% (active)	12.8%	21.8%	27.2%	65.7%	28.8%
COc1ccc(C(=O)N/N=C/c2cc(C(F)(F)F)ccc2Cl)cc1	90%	96.1%	91.1%	98.8%	60.3%	93.2%	95.7%	101%
CC(C)c1cc(N=O)cc(C(C)C)c1O	108%	111%	109%	100%	103%	110%	104%	111%
Cc1ccc(NCCN(C)CC(C)O)c2c(=O)c3ccccc3sc12 (stereo not drawn)	85.2%	84.4%	30%	23.6%	20%	18.5%	15.4%	44.9%
O=C1Cc2cc(CCN3CCN(c4nsc5ccccc45)CC3)c(Cl)cc2N1	55.2%	92.6%	90.9%	92.9%	86.1%	98.8%	120%	98.1%
Nc1nc(-c2cccnc2)nc2c1sc(=S)n2-c1ccccc1	90.8%	101%	111%	104%	94.4%	70.7%	105%	99%
Cc1nn(-c2ccc(-c3ccc(OC(F)(F)F)cc3)cc2)c2nc(Cc3ccccc3)nc(N)c12	49%	99.4%	83.5%	54.4%	73.8%	36.3%	77.2%	79.6%
